Measured values reported in publication PMC7862700, “An all-to-all approach to the identification of sequence-specific readers for epigenetic DNA modifications on cytosine”.

Assays:
Experiment in all cases: DAPPL (digital affinity profiling via proximity ligation, sequencing); 10 mM Tris-HCl pH 7.5, 50 mM NaCl, 1 mM DTT, 4% glycerol, room temperature, 30 min; GST-TFs on glutathione beads, 16-mer random dsDNA library, 0.1% formaldehyde crosslink after washing; high values mean tight binding
Settings in all cases: protein: recombinant; tags: N-terminal GST; dsDNA, one strand shown
ERF = molecular target: T1, ERF (Homo sapiens, UniProt P50548 1-548)
T1 sequence: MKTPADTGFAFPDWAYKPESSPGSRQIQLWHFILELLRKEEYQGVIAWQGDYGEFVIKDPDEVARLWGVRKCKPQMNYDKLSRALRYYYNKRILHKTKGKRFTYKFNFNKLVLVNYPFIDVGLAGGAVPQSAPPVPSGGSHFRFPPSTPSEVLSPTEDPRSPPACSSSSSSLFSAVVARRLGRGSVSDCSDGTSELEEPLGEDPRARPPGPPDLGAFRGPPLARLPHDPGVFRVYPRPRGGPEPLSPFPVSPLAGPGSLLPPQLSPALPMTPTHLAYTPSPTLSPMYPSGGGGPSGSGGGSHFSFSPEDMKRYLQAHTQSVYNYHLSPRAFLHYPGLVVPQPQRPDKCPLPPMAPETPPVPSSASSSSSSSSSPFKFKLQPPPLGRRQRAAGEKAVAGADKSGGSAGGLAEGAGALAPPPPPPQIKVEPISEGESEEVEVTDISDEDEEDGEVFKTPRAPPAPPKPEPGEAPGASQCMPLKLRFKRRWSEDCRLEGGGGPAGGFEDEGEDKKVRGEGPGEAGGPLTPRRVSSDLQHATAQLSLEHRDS
Summary of the method: (§1)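 GST fusions of human transcription factors were expressed in yeast and captured with glutathione beads. Once given DNA barcodes and pooled alongside a tag-only sample, they were incubated for 30 min at room temperature with 200 nmole of a random double-stranded 16-mer DNA library in Tris/NaCl/DTT/glycerol buffer, then washed, crosslinked (0.1% formaldehyde), proximity-ligated, PCR-amplified and sequenced on an Illumina NextSeq500. The binding signal of each hexamer is its read frequency for a factor divided by its frequency for the tag-only sample.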

ETV3L = molecular target: T2, ETV3L (Homo sapiens, UniProt Q6ZN32 1-361)
T2 sequence: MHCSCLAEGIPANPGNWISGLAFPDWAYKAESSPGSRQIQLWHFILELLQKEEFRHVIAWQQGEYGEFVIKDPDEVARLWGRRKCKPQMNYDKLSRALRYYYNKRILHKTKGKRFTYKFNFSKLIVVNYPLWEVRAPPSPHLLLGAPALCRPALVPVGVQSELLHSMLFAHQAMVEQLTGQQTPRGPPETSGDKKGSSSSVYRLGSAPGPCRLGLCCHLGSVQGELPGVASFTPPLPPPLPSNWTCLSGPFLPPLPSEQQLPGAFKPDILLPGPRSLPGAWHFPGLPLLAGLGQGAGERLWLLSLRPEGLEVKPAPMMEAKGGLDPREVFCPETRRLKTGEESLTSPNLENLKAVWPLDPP
Summary of the method: as §1

ETS2 = molecular target: T3, ETS2 (Homo sapiens, UniProt P15036 1-469)
T3 sequence: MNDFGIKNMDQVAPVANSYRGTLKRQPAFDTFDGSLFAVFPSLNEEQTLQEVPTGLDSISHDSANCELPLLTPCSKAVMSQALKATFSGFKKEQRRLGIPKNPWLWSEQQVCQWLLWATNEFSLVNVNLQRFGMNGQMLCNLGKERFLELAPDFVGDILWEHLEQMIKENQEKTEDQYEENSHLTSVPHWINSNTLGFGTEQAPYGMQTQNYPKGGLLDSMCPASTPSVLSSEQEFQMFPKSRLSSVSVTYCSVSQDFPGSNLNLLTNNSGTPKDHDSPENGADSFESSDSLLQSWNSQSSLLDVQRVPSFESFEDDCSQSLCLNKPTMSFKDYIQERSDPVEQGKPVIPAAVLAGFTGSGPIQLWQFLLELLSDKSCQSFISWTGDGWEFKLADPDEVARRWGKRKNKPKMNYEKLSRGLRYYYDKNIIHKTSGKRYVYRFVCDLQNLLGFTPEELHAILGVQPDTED
Summary of the method: as §1

SPDEF = molecular target: T4, SPDEF (Homo sapiens, UniProt O95238 1-335)
T4 sequence: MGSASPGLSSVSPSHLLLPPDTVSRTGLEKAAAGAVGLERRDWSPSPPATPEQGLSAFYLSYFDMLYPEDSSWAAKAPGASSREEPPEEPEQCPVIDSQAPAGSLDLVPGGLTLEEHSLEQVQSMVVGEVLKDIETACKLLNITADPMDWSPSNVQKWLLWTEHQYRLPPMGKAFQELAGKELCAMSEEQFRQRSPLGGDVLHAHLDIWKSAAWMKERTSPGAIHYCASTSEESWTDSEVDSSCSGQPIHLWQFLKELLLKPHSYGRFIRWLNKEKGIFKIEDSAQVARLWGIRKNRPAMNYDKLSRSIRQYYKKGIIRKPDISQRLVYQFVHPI
Summary of the method: as §1

ETV7 = molecular target: T5, ETV7 (Homo sapiens, UniProt Q9Y603 1-341)
T5 sequence: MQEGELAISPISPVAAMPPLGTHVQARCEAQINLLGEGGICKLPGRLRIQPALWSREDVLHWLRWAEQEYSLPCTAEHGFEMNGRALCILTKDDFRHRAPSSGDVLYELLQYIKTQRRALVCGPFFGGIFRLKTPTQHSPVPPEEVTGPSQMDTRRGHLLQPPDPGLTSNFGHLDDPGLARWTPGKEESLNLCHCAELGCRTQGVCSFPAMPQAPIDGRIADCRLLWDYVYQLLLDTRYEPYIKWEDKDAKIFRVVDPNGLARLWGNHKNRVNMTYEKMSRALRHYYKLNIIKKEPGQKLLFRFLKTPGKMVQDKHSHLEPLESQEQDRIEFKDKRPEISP
Summary of the method: as §1

ELF5 = molecular target: T6, ELF5 (Homo sapiens, UniProt Q9UKW6-2 1-255)
T6 sequence: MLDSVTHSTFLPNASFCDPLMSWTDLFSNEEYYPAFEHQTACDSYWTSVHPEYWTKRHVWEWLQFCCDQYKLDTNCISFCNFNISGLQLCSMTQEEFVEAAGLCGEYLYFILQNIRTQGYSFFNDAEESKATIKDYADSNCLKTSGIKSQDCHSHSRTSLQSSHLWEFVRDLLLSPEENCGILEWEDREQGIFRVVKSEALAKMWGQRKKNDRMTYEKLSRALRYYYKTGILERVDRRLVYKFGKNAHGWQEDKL
Summary of the method: as §1

ETV3 = molecular target: T7, ETV3 (Homo sapiens, UniProt P41162-2 1-143)
T7 sequence: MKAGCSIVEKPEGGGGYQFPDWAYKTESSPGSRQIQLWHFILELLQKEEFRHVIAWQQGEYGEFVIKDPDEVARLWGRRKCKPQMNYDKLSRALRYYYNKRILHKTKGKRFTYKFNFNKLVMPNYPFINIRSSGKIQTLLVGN
Summary of the method: as §1

ETV6 = ETV6 (Homo sapiens, UniProt P41212 1-452)
Sequence of ETV6 (P41212 whole entry): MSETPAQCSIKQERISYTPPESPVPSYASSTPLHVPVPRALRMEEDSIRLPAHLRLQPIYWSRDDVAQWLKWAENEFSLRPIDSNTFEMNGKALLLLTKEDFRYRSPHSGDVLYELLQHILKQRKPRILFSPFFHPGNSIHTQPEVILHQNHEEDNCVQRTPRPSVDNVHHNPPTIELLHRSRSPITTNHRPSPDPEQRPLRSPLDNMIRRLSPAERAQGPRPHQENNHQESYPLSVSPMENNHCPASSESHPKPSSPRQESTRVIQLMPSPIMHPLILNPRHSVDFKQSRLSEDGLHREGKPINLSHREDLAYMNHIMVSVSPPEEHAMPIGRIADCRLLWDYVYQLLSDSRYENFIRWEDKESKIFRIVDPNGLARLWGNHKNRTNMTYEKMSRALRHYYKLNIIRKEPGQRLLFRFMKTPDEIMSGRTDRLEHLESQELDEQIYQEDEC
Summary of the method: as §1

With ATCATC the binding signal (ERF) was 1.08 fold enrichment (6-mer frequency, TF over GST control), the binding signal (ETV3L) was 1.23 fold enrichment (6-mer frequency, TF over GST control) and the binding signal (ETS2) was 1.25 fold enrichment (6-mer frequency, TF over GST control). For the same sequence, the binding signal (SPDEF) was 1.16 fold enrichment (6-mer frequency, TF over GST control), the binding signal (ETV7) was 1 fold enrichment (6-mer frequency, TF over GST control) and the binding signal (ELF5) was 1.17 fold enrichment (6-mer frequency, TF over GST control). For the same sequence, the binding signal (ETV3) was 1.23 fold enrichment (6-mer frequency, TF over GST control) and the binding signal (ETV6) was 1.1 fold enrichment (6-mer frequency, TF over GST control).
CCTAAA was tested, and the binding signal (ERF) was 1.4 fold enrichment (6-mer frequency, TF over GST control), the binding signal (ETV3L) was 1.32 fold enrichment (6-mer frequency, TF over GST control) and the binding signal (ETS2) was 1.33 fold enrichment (6-mer frequency, TF over GST control). The binding signal (SPDEF) was 1.32 fold enrichment (6-mer frequency, TF over GST control), the binding signal (ETV7) was 1.34 fold enrichment (6-mer frequency, TF over GST control) and the binding signal (ELF5) was 1.27 fold enrichment (6-mer frequency, TF over GST control). For the same sequence, the binding signal (ETV3) was 1.28 fold enrichment (6-mer frequency, TF over GST control) and the binding signal (ETV6) was 1.25 fold enrichment (6-mer frequency, TF over GST control).
CACTAA was tested, and the binding signal (ERF) was 1.21 fold enrichment (6-mer frequency, TF over GST control), the binding signal (ETV3L) was 1.28 fold enrichment (6-mer frequency, TF over GST control) and the binding signal (ETS2) was 1.18 fold enrichment (6-mer frequency, TF over GST control). The binding signal (SPDEF) was 1.15 fold enrichment (6-mer frequency, TF over GST control), the binding signal (ETV7) was 1.19 fold enrichment (6-mer frequency, TF over GST control) and the binding signal (ELF5) was 1.14 fold enrichment (6-mer frequency, TF over GST control). The binding signal (ETV3) was 1.07 fold enrichment (6-mer frequency, TF over GST control) and the binding signal (ETV6) was 1.12 fold enrichment (6-mer frequency, TF over GST control).
With TTGCTT the binding signal (ERF) was 1.18 fold enrichment (6-mer frequency, TF over GST control), the binding signal (ETV3L) was 1.28 fold enrichment (6-mer frequency, TF over GST control) and the binding signal (ETS2) was 1.19 fold enrichment (6-mer frequency, TF over GST control). The binding signal (SPDEF) was 1.28 fold enrichment (6-mer frequency, TF over GST control), the binding signal (ETV7) was 1.45 fold enrichment (6-mer frequency, TF over GST control) and the binding signal (ELF5) was 1.29 fold enrichment (6-mer frequency, TF over GST control). For the same sequence, the binding signal (ETV3) was 1.43 fold enrichment (6-mer frequency, TF over GST control) and the binding signal (ETV6) was 1.28 fold enrichment (6-mer frequency, TF over GST control).
With AAACCT the binding signal (ERF) was 1.18 fold enrichment (6-mer frequency, TF over GST control), the binding signal (ETV3L) was 1.07 fold enrichment (6-mer frequency, TF over GST control) and the binding signal (ETS2) was 1.13 fold enrichment (6-mer frequency, TF over GST control). The binding signal (SPDEF) was 1.05 fold enrichment (6-mer frequency, TF over GST control), the binding signal (ETV7) was 1.16 fold enrichment (6-mer frequency, TF over GST control) and the binding signal (ELF5) was 1.13 fold enrichment (6-mer frequency, TF over GST control). For the same sequence, the binding signal (ETV3) was 1.1 fold enrichment (6-mer frequency, TF over GST control) and the binding signal (ETV6) was 1.16 fold enrichment (6-mer frequency, TF over GST control).
For CGTACT, the binding signal (ERF) was 1.27 fold enrichment (6-mer frequency, TF over GST control), the binding signal (ETV3L) was 1.1 fold enrichment (6-mer frequency, TF over GST control) and the binding signal (ETS2) was 1.23 fold enrichment (6-mer frequency, TF over GST control). For the same sequence, the binding signal (SPDEF) was 1.11 fold enrichment (6-mer frequency, TF over GST control), the binding signal (ETV7) was 1.1 fold enrichment (6-mer frequency, TF over GST control) and the binding signal (ELF5) was 1.2 fold enrichment (6-mer frequency, TF over GST control). For the same sequence, the binding signal (ETV3) was 1.2 fold enrichment (6-mer frequency, TF over GST control) and the binding signal (ETV6) was 1.2 fold enrichment (6-mer frequency, TF over GST control).
CCAAAA was tested, and the binding signal (ERF) was 1.16 fold enrichment (6-mer frequency, TF over GST control), the binding signal (ETV3L) was 1.1 fold enrichment (6-mer frequency, TF over GST control) and the binding signal (ETS2) was 1.11 fold enrichment (6-mer frequency, TF over GST control). For the same sequence, the binding signal (SPDEF) was 1.11 fold enrichment (6-mer frequency, TF over GST control), the binding signal (ETV7) was 1.11 fold enrichment (6-mer frequency, TF over GST control) and the binding signal (ELF5) was 1.11 fold enrichment (6-mer frequency, TF over GST control). For the same sequence, the binding signal (ETV3) was 1.15 fold enrichment (6-mer frequency, TF over GST control) and the binding signal (ETV6) was 1.2 fold enrichment (6-mer frequency, TF over GST control).
